The values below come from paper PMC5700166.

Positions count from the first letter of the chain named.

What all share (assay): protein-binding microarray (PBM); PBM: ~300 nM protein, 6 mM HEPES pH 7.8, 80 mM KCl, 0.5 mM EDTA, 0.5 mM EGTA, 6% glycerol, 35 ng/ul poly-dIdC, 1% milk, 1 h, room temperature; Ap Aiptasia and Nv Nematostella (sea anemones) / Co Capsaspora / Aq Amphimedon (sponge) / Dm Drosophila / Hu human; RHD is the Rel homology domain; high values mean tight binding
Common to all, as to conditions: dsDNA, one strand shown

The target of assay [1] is T1, GST-Ap-NF-kB RHD (Exaiptasia pallida (Aiptasia), UniProt A0A913YAJ5 2-422).
T1 sequence: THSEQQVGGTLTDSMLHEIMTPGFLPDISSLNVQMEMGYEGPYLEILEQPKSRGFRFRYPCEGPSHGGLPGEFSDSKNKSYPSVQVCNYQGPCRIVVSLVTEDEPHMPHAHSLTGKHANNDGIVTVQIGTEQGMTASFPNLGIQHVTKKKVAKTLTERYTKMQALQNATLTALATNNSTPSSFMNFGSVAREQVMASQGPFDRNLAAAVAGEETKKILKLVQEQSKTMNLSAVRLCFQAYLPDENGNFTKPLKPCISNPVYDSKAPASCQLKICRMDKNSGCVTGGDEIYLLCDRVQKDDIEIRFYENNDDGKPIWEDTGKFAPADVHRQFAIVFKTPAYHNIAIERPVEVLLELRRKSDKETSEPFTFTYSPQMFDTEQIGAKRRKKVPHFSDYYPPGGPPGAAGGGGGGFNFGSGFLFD

Assay [2] has as its target T2, GST-Nv-NF-kB (Cys allele) (Nematostella vectensis, UniProt E5G601 2-411).
T2 sequence: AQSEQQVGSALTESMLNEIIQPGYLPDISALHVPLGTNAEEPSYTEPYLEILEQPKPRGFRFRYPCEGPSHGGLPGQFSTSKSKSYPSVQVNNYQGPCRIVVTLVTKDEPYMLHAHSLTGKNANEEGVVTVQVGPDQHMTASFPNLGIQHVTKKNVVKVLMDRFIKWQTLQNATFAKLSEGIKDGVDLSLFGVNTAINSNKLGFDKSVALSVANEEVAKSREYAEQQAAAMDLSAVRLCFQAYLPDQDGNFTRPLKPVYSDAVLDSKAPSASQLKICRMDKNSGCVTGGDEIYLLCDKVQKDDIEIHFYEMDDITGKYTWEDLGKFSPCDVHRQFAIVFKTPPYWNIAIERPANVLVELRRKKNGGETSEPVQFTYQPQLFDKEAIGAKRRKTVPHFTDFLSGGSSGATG

The target in assay [3] is T3, GST-Nv-NF-kB (Ser allele) (Nematostella vectensis, UniProt A7UNT2 2-411).
T3 sequence: T2 sequence with Q21R, C66S, S207N, E215Q, V217A, E225K, A268E, D399E

Assay [4] concerns the target T4, GST-Co-NF-kB (Capsaspora owczarzaki, UniProt F1ARL5 200-546).
T4 sequence: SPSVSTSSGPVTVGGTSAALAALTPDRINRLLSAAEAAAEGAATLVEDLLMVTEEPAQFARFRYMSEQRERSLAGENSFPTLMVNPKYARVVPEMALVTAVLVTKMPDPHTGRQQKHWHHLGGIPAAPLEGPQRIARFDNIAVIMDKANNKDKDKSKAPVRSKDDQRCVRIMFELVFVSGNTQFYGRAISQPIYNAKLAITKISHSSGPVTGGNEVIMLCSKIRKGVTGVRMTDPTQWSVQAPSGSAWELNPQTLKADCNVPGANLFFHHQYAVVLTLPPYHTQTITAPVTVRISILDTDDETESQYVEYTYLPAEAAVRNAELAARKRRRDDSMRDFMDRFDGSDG

Assay [5] deals with T5, GST-Dm-Relish (Drosophila melanogaster, UniProt Q94527 99-473).
T5 sequence: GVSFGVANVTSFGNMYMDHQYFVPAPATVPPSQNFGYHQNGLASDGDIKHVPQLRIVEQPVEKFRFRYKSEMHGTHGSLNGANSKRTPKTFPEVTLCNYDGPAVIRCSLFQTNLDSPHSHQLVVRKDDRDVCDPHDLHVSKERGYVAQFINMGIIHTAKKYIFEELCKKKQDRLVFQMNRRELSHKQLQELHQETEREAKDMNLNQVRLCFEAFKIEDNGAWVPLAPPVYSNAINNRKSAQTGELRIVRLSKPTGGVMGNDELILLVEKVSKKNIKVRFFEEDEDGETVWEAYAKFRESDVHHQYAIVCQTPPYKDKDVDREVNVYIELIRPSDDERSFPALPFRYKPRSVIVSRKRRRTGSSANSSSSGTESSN

The target of assay [6] is T6, GST-Aq-NF-kB (Amphimedon queenslandica, UniProt A9Y5G7 2-389).
T6 sequence: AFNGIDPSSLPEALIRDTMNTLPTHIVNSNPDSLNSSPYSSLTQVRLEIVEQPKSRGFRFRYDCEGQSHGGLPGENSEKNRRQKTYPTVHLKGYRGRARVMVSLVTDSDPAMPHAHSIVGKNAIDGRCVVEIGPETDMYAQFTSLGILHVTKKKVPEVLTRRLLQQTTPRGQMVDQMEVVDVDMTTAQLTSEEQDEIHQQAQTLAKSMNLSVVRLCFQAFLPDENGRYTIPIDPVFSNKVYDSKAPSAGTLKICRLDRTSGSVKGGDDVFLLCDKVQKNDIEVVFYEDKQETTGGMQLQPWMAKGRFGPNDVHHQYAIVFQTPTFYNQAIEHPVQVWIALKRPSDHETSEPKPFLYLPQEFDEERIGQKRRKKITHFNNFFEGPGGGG

In assay [7] the target is GST-Hu-p50 (Homo sapiens, UniProt P19838 7-356).
Chain of GST-Hu-p50 (P19838 7-356): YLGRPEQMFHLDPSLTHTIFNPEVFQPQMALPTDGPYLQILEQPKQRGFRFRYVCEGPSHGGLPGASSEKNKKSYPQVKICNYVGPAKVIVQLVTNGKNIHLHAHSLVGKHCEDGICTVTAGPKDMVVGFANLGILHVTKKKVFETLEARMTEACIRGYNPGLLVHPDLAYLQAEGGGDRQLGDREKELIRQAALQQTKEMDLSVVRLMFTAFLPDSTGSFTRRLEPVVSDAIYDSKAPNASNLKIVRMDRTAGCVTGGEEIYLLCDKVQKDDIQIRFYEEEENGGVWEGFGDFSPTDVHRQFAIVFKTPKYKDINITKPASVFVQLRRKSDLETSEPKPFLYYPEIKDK

On to “CCGATTAACATCAAATCCCCCCGTGATGTTAATCGGGTCTTGATTCGCTTGACGCTGCTG”, for which the binding signal was determined as 8.26 z-score in assay [1]; 7.22 z-score in assay [2]; 6.8 z-score in assay [3]; 7.74 z-score in assay [4]; 8.05 z-score in assay [5]; 6.07 z-score in assay [6]. Further, in assay [7], the binding signal amounted to 6.44 z-score.

As to “CCGATTAACATCACGGGATCCCCTGATGTTAATCGGGTCTTGATTCGCTTGACGCTGCTG”, the binding signal was 7.35 z-score in assay [1]; 4.81 z-score in assay [2]; 6.31 z-score in assay [3]; 3.23 z-score in assay [4]; 9.23 z-score in assay [5]; 5.41 z-score in assay [6]. In assay [7], this sequence came in with a binding signal of 4.53 z-score.

As to “CCGATTAACATCAATATATTCCCTGATGTTAATCGGGTCTTGATTCGCTTGACGCTGCTG”, the binding signal in assay [1] was found to be 4.19 z-score; in assay [2], 4.64 z-score; in assay [3], 4.95 z-score; in assay [4] it was 4.09 z-score; in assay [5], 2.1 z-score; in assay [6], 3.52 z-score. For the same sequence, the binding signal in assay [7] stood at 2.88 z-score.

With “CCGATTAACATCAGGGGGATTTATGATGTTAATCGGGTCTTGATTCGCTTGACGCTGCTG”, the binding signal in assay [1] worked out at 8.91 z-score; in assay [2] it was 9.22 z-score; in assay [3], 10 z-score; in assay [4], 6.7 z-score; in assay [5], 8.87 z-score; in assay [6], 7.3 z-score. Besides, the binding signal in assay [7] turned out to be 7.42 z-score.

With “CCGATTAACATCAGGGGGTACAATGATGTTAATCGGGTCTTGATTCGCTTGACGCTGCTG”, the binding signal in assay [1] came out at 4.98 z-score; in assay [2], 3.08 z-score; in assay [3], 4.91 z-score; in assay [4], 4.94 z-score; in assay [5] it was 2.37 z-score; in assay [6], 2.98 z-score. Further, in assay [7], the binding signal worked out at 3.09 z-score.

Consider “CCGATTAACATCAGGGGATTTGATGATGTTAATCGGGTCTTGATTCGCTTGACGCTGCTG”, for which the binding signal is 6.34 z-score in assay [1]; 6.28 z-score in assay [2]; 8.85 z-score in assay [3]; 2.37 z-score in assay [4]; 4.27 z-score in assay [5]; 4.26 z-score in assay [6]. The binding signal in assay [7] worked out at 6.12 z-score.

With “CCGATTAACATCACGGGGAATCCTGATGTTAATCGGGTCTTGATTCGCTTGACGCTGCTG”, the binding signal stood at 9.87 z-score in assay [1]; 9.94 z-score in assay [2]; 8.84 z-score in assay [3]; 8.28 z-score in assay [4]; 10 z-score in assay [5]; 7.48 z-score in assay [6]. Also, in assay [7], the binding signal amounted to 6.2 z-score.

For “CCGATTAACATCAAGGGGGTTCCTGATGTTAATCGGGTCTTGATTCGCTTGACGCTGCTG”, the binding signal in assay [1] came to 9.16 z-score; in assay [2], 6.77 z-score; in assay [3] it was 6.26 z-score; in assay [4], 1.68 z-score; in assay [5], 10.4 z-score; in assay [6] it was 7.2 z-score. The sequence further gave a binding signal in assay [7] of 6.65 z-score.

Consider “CCGATTAACATCATAATTCCCCATGATGTTAATCGGGTCTTGATTCGCTTGACGCTGCTG”, for which the binding signal amounted to 6.71 z-score in assay [1]; 8.63 z-score in assay [2]; 8.94 z-score in assay [3]; 6.68 z-score in assay [4]; 4.84 z-score in assay [5]; 5.33 z-score in assay [6]. The same sequence returned a binding signal in assay [7] of 6.35 z-score.

Consider “CCGATTAACATCAAAGCATCCCCTGATGTTAATCGGGTCTTGATTCGCTTGACGCTGCTG”, for which the binding signal in assay [1] was determined as 4.67 z-score; in assay [2], 5.06 z-score; in assay [3], 6.87 z-score; in assay [4] it was 3.43 z-score; in assay [5], 3.26 z-score; in assay [6] it was 4.15 z-score. In assay [7], this sequence registered a binding signal of 4.58 z-score.

As to “CCGATTAACATCAAAATAACCCCTGATGTTAATCGGGTCTTGATTCGCTTGACGCTGCTG”, the binding signal came out at 6.69 z-score in assay [1]; 5.59 z-score in assay [2]; 5.3 z-score in assay [3]; 3.27 z-score in assay [4]; 4.93 z-score in assay [5]; 5.19 z-score in assay [6]. In addition, the binding signal in assay [7] stood at 5.2 z-score.

Turning to “CCGATTAACATCAATTTTTCCCGTGATGTTAATCGGGTCTTGATTCGCTTGACGCTGCTG”, the binding signal in assay [1] came to 3.39 z-score; in assay [2] it was 4.95 z-score; in assay [3] it was 6.62 z-score; in assay [4] it was 6.5 z-score; in assay [5] it was 2.16 z-score; in assay [6] it was 4.56 z-score. The binding signal in assay [7] stood at 3.66 z-score.
